The source made the active and inactive calls.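 The calls were made as follows, unless noted: active = visually confirmed hit in the image check and inhibition above 20%; inconclusive = visually confirmed hit but inhibition not above 20%; inactive = no visual hit in the image check.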
How the values were obtained:
[1] = inhibitors of TNFa-induced NFkB p65 translocation, primary screen, imaging, HUVEC, MLSMR starter and 10KST1 sets (AID 438;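 active = inhibition above 20% together with a positive visual image hit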;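 also: compound added about 3h40 before a 20 min TNFalpha stimulation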;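 as to inhibition: signal is the nuclear over cytoplasmic p65 intensity ratio per well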); conditions: HUVEC TNFa-induced p65 nuclear translocation; cell count: measured here: nuclei count (cytotoxicity indicator), at 2.08 µM; inhibition: at 2 µM, stronger effect = higher value, 0% TNFa-plus-vehicle, 100% no-TNFa wells
[2] = inhibitors of mutant huntingtin aggregation, primary screen, imaging, exon1htt(103Q)mCFP cells, high-content imaging (AID 483;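 active = visual image review flags a hit and inhibition of aggregation exceeds 20%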;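 also: compound exposure lasted 3 days before fixation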;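 as to nuclei count: percent of the per-plate median nuclei count of sample wells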); conditions: exon1htt(103Q)mCFP cell line, aggregate imaging, at 2 µM; inhibition of aggregation: stronger effect = higher value; nuclei count: measured here: cell count, toxicity
[3] = inhibitors of E-selectin induction by TNFa, primary screen, imaging, HUVEC, immunofluorescence, MLSMR starter and 10KST1 sets (AID 487); conditions: HUVEC TNFalpha-induced E-selectin immunofluorescence imaging, at 2 µM; inhibition: stronger effect = higher value; nuclei count: measured here: cell number, toxicity;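 as to inhibition: signal is fraction of cell area covered by stained E-selectin grains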;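 as to nuclei count: 100% = median nuclei count of all wells on the same plate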
[4] = target: Voltage-gated potassium channel subunit beta-2 (Rattus norvegicus) (UniProt P62483); assay: KvBeta enzyme negative modulators, primary screen, biochemical, NADPH fluorescence (AID 622;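 active = fluorescence slope higher than the sample average by over 3 SD, cut at about -0.22 in these data, passing the limit was not always enough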;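 also: slope of raw intensity against log time taken from 70 to 1610 s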); conditions: recombinant KvBeta, 4-cyanobenzaldehyde reduction, at 10 µM, stronger effect = higher value
Chain of Voltage-gated potassium channel subunit beta-2 (Rattus norvegicus) (P62483 whole entry, looked up): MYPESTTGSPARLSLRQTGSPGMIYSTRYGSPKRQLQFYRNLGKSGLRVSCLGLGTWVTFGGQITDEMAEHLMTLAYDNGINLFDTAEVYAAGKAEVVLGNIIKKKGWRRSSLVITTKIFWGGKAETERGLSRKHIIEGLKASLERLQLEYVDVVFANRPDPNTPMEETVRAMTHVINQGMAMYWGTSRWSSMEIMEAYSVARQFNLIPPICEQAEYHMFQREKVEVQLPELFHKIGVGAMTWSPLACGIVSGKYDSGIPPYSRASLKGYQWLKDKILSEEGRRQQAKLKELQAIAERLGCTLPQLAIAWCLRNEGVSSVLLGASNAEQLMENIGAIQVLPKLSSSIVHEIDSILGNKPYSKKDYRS

[5] = target: Voltage-gated potassium channel subunit beta-2 (Rattus norvegicus) (UniProt P62483); assay: KvBeta positive modulators, primary screen, biochemical, NADPH fluorescence (AID 623;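 active = NADPH fluorescence slope more negative than the mean of all samples by about 3 SD, 99.7% confidence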;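 also: fluorescence intensity change per second fitted from 20 to 320 s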); conditions: Recombinant KvBeta, NADPH fluorescence decrease slope, 10 min; at 10 µM; stronger effect = lower value
[6] = target: Alpha-2C adrenergic receptor (Homo sapiens) (UniProt P18825); assay: modulators of alpha2C/GIRK thallium flux, primary screen, cell-based, HEK293 alpha2C/GIRK1/2 (AID 624;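 active = fluorescence slope after compound addition differing from the mean of all screened samples at 99.7% confidence, in either direction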;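 also: slope of fluorescence ratio to pre-addition baseline per second over 15 to 24 s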); conditions: thallium flux BTC fluorescence, at 10 µM, actives lie on both sides
Chain of Alpha-2C adrenergic receptor (Homo sapiens) (P18825 whole entry, looked up): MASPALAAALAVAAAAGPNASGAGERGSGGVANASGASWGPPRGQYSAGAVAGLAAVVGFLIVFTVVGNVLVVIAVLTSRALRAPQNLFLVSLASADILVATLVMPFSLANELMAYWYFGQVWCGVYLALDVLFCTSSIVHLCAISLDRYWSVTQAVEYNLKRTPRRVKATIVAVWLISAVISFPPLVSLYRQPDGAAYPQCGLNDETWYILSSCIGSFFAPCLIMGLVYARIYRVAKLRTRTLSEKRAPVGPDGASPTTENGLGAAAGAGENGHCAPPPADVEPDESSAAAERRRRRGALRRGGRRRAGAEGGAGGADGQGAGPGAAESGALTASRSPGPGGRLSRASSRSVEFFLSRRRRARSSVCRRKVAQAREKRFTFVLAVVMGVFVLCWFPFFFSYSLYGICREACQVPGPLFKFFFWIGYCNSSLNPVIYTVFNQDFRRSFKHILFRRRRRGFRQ

[7] = inhibitors of Sendai virus-induced IRF3 signaling, primary screen, TLR/RLR signaling modifier project, cell-based, Sendai virus stimulus, luciferase, 10K MLSCN set (AID 602276;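 active = inhibition at or above 50% at 10 µM; inactive = inhibition below 50%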;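 also: firefly luciferase from ISG56 promoter only with Renilla not read in this screen; 0% = Sendai virus plus DMSO and 100% = medium plus DMSO without virus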); conditions: HEK293 RL24 IRF3 luciferase reporter, at 10 µM, stronger effect = higher value
[8] = inhibitors of poly I:C-induced TLR3 signaling, primary screen, cell-based, poly I:C stimulus, luciferase, 10K MLSCN set (AID 602277;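 active = inhibition of the reporter signal at or above 50%; inactive = inhibition below 50%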); conditions: HEK293-TLR3 RL24 IRF3 luciferase reporter, at 10 µM, stronger effect = higher value

| Structure (SMILES) | cell count [1] | inhibition [1] | inhibition of aggregation [2] | nuclei count [2] [%] | inhibition [3] | nuclei count [3] [%] | fluorescence slope [4] | NADPH fluorescence slope [5] | slope [6] | inhibition [7] | inhibition [8] |
| --- | --- | --- | --- | --- | --- | --- | --- | --- | --- | --- | --- |
| c1ccc(Cn2nnnc2CN2CCCC2)cc1 | 433 | -9.4% (inactive) | 2.6% (inactive) | 100 | -38.6% (inactive) | 94 | -0.499 (inactive) | -2.2e-05 (inactive) | 0.00601 (inactive) | 14.5% (inactive) | 19.4% (inactive) |
| O=C(O)Cc1ccccc1C(=O)O | 685 | -0.4% (inactive) | 0% (inactive) | 99.9 | -66.3% (inactive) | 142 | -0.491 (inactive) | -5e-05 (inactive) | 0.00429 (inactive) | 13.7% (inactive) | 11.2% (inactive) |
| Cc1sc2nc(SCC(=O)Nc3c(C)n(C)n(-c4ccccc4)c3=O)n(C)c(=O)c2c1C | 556 | -8.3% (inactive) | 9% (inactive) | 74.8 | 13.4% (inactive) | 118 | -0.376 (inactive) | 1e-05 (inactive) | 0.00842 (inactive) | 5.86% (inactive) | -5.09% (inactive) |
| CCC(OC(=O)c1cccs1)C(=O)NCc1ccco1 (centres undefined) | 404 | 5.2% (inactive) | 10.4% (inactive) | 90.1 | -72.5% (inactive) | 118 | -0.44 (inactive) | -0.000112 (inactive) | 0.00455 (inactive) | 16.1% (inactive) | 25% (inactive) |
| CCOC(=O)c1cccc(NC(=O)CSc2nc3cccnc3n2C)c1 | 782 | -8.4% (inactive) | 0.7% (inactive) | 111 | -14.2% (inactive) | 105 | -0.526 (inactive) | 4.1e-06 (inactive) | 0.00563 (inactive) | -4.22% (inactive) | -23.7% (inactive) |
| COc1ccc(-c2nnn(CCc3nn[nH]n3)n2)cc1OC | 419 | -7.7% (inactive) | 1.4% (inactive) | 70.5 | -9.7% (inactive) | 112 | -0.561 (inactive) | -2.6e-05 (inactive) | 0.00328 (inactive) | 8.58% (inactive) | -8.87% (inactive) |
| Cc1ccc2cc(CN(CC3CCCO3)S(=O)(=O)c3ccc4c(c3)OCCO4)c(=O)[nH]c2c1C (centres undefined) | 478 | 2.4% (inactive) | 8.6% (inactive) | 110 | -42.1% (inactive) | 135 | -0.391 (inactive) | -8.2e-06 (inactive) | 0.00544 (inactive) | 3.97% (inactive) | -19.6% (inactive) |
| CCOc1ccc(NC2c3ccccc3C(=O)N2Cc2ccco2)cc1 (centres undefined) | 695 | -6.7% (inactive) | 6.4% (inactive) | 47.6 | -23.8% (inactive) | 91.8 | -0.6 (inactive) | 1.5e-05 (inactive) | 0.00369 (inactive) | -13.3% (inactive) | -22.8% (inactive) |
| CCSc1nc2ccccc2n1CCC(=O)O | 615 | -62.2% (inactive) | 1.9% (inactive) | 85.7 | -96.2% (inactive) | 111 | -0.49 (inactive) | -0.000157 (inactive) | 0.00453 (inactive) | 10.2% (inactive) | 18.3% (inactive) |
| COc1cc2c(cc1OC)C(c1ccccc1O)N(C1CC(=O)N(c3ccccc3)C1=O)CC2 (centres undefined) | 409 | -0.5% (inactive) | -10.4% (inactive) | 105 | -27.1% (inactive) | 123 | -0.411 (inactive) | -8.8e-05 (inactive) | 0.00648 (inactive) | 15.9% (inactive) | 28.7% (inactive) |
| O=C(c1ccc(Br)cc1)N1CCN(S(=O)(=O)c2ccccc2)CC1 | 556 | -5.1% (inactive) | 3.3% (inactive) | 66.6 | -43.3% (inactive) | 106 | -0.588 (inactive) | -9.2e-07 (inactive) | 0.00631 (inactive) | -3.58% (inactive) | 20% (inactive) |
| OC(CN1CCOCC1)Cn1c(-c2cccc(Cl)c2)nc2ccccc21 (centres undefined) | 500 | -2.9% (inactive) | -7.7% (inactive) | 108 | -39.6% (inactive) | 112 | -0.598 (inactive) | 1.9e-05 (inactive) | 0.00704 (inactive) | 10.2% (inactive) | 32.2% (inactive) |
| Nc1nonc1-n1nnc(C(=O)c2ccccc2)c1-c1ccccc1 | 412 | -20% (inactive) | 1.5% (inactive) | 110 | 28.1% (inactive) | 103 | -0.571 (inactive) | 7.3e-06 (inactive) | 0.00623 (inactive) | 10.9% (inactive) | 2.08% (inactive) |
| CC(=O)N1CCN(S(=O)(=O)c2ccc(S(=O)(=O)NCC(C)C)cc2)CC1 | 641 | 1.6% (inactive) | 5.2% (inactive) | 102 | -10.2% (inactive) | 110 | -0.399 (inactive) | -3.9e-05 (inactive) | 0.00517 (inactive) | 14.8% (inactive) | 12.6% (inactive) |
